Results on 20 sequences are retold here after the OligoGym collection.
Note: reference of the scale not given here.

One assay concerns the target MAGED2. As to the kind of experiment: pooled miR-30 sensor sort-seq; sequence = guide strand. To be noted: shRNA.
For AACAGAGTCTGCATCATCGAGC, the sensor-assay potency score (higher = more potent) was -0.281.

Consider TTGTATTGACCTTTGTATCAGC, for which the sensor-assay potency score (higher = more potent) was -0.669.

Sequence TTTAGCTTCTGCTCCCGCCTGG registered a sensor-assay potency score (higher = more potent) of -0.0182.

On to TCGAGCTCTAATCTCGGCCCTA, for which the sensor-assay potency score (higher = more potent) is -0.609.

Regarding TTCTTTGATGATGTCCTTCAGC, the sensor-assay potency score (higher = more potent) is -0.636.

In turn, TTTGATGATGTCCTTCAGCATG yielded a sensor-assay potency score (higher = more potent) of -1.48.

In the case of TTTCTTGGCTTTGACCTTGGGC, the sensor-assay potency score (higher = more potent) worked out at 0.00108.

As to TTCTTTTGTACCTTGCAGGCAA, the sensor-assay potency score (higher = more potent) was found to be 0.18.

Sequence TTTTGAGACCTTCACATCCTCT came in with a sensor-assay potency score (higher = more potent) of -1.1.

Sequence TTGGGTGAGTCCTTAGTCGTTC had a sensor-assay potency score (higher = more potent) of -0.156.

TTGATGGGAATCTTCGTCTGGT returned a sensor-assay potency score (higher = more potent) of -0.0413.

In a further assay the target is MAGOHB. The description is as above. To be noted: shRNA.
For the sequence AATTACAATTTCAAGCTCCTGT, the sensor-assay potency score (higher = more potent) amounted to 0.142.

Sequence TCTTCTTTTGTAATTTCACTGT registered a sensor-assay potency score (higher = more potent) of -0.146.

Sequence TTCGAACTCCAGAAACTCGTGC had a sensor-assay potency score (higher = more potent) of 0.282.

Take TTTTCTGATCATCACATCATTT: the sensor-assay potency score (higher = more potent) was -1.33.

For TTACATCAATAAGAGAACCTAT, the sensor-assay potency score (higher = more potent) was -0.7.

TTCCATTACACTCTTGTGCACA showed a sensor-assay potency score (higher = more potent) of -0.478.

Sequence TTCTTCCATTACACTCTTGTGC showed a sensor-assay potency score (higher = more potent) of -0.965.

For the sequence AAACTAAACATTTCAAGTCTTG, the sensor-assay potency score (higher = more potent) was -0.697.

TTCTTTTGTAATTTCACTGTCA: the sensor-assay potency score (higher = more potent) was 0.267.
